Among all 48,000 compounds or so, about 13,000 (27%) showed an effect of 50% or more. The list shows a part of the results.
Tested on: Wolbachia pipientis
Test: Anti-Wolbachia Cell-Based Screen
Format: functional
Design: scale not given: in the data most compounds retested in dose-response had high values
Settings: 5 µM

Row | Structure (SMILES) | Percent Effect [%]
1 | c1cncc(-c2nc(C3CC3)ncc2-c2ccnc(N3CCCC3)n2)c1 | 90.28
2 | CCn1c(C)nnc1CN(C)C1CCN(CC2CCC2)C1 (stereo not drawn) | 111.4
3 | CCOCCC(=O)NCC1COc2c(cccc2OC)C1 (stereo not drawn) | -9.333
4 | Cc1ccc(CC(=O)N2CCCn3nnc(Cn4cccn4)c3C2)cc1 | -8.474
5 | Cc1noc([C@]23COC[C@H]2CN(C(=O)COC2CCCC2)C3)n1 | 97.21
6 | O=C(c1cnccn1)N1CCCC2(CCCN2Cc2cccnc2)C1 (stereo not drawn) | 8.648
7 | CC(C)CN1C[C@@H]2OCC(=O)N(Cc3nccn3C)[C@@H]2C1 | 0.1712
8 | CCn1nc(C)cc1C(=O)NCc1nc(C)cc(C)n1 | -9.292
9 | O=C(c1ccccn1)N1CCCC(c2nccn2CC2CCC2)C1 (stereo not drawn) | 7.496
10 | Cc1nccn1CCCC(=O)N1CCN(c2cccnc2)CC1 | -0.7063
11 | COCc1ccc(C(=O)NS(=O)(=O)c2ccc3c(c2)CCC(=O)N3)cc1 | -28.72
12 | COCCC(C)NC(=O)Nc1ccc(N2CCOC2=O)c(OC)c1 (stereo not drawn) | -2.31
13 | CCOC(=O)N1C[C@H]2CC[C@@H]1CN(Cc1ccccc1)C2 | -18.44
14 | c1cn(CCNc2nc(NC3CC3)nc3c2CCNCC3)nn1 | -2.29
15 | COc1ccc(C)cc1CC(=O)N1CC[C@@]2(CCCO2)[C@@H](O)C1 | 110.1
16 | Cc1ccc(NC(=O)N2CCCN(C(N)=O)CC2)s1 | -6.622
17 | COc1ccc(CN(C)C(=O)CCc2c(C)nc(C)[nH]c2=O)cc1OC | 10.21
18 | O=C(CNc1cc(F)ccc1OCC1CCCO1)N1CCOCC1 (stereo not drawn) | 97.1
19 | O=C(Nc1ccc2c(c1)OC1(CCCC1)O2)c1ccc(=O)[nH]n1 | -12.04
20 | O=C(c1cccs1)N1CCC(Cn2nc(-c3ccco3)ccc2=O)CC1 | -6.925
21 | CC(=O)NCCc1cn(-c2cc(F)ccc2C)cn1 | 0.929
22 | O=C(CC1CCCO1)NS(=O)(=O)Cc1cc(-c2ccccc2)no1 (stereo not drawn) | 94.25
23 | Cc1ccccc1C(=O)Nc1ccc(OC2CCN(C)CC2)cc1 | -1.73
24 | CO[C@H]1C[C@@H](O)C12CCN(C(=O)CCCOc1ccccc1)CC2 | 97.53
25 | Cc1ccc(N2CC[C@@H]3[C@@H]2CCN3C(=O)c2cscn2)nn1.O=C(O)C(F)(F)F | -4.198
26 | O=C1CC2(CCN(C(=O)c3ccccn3)C2)Nc2ccccc2N1 (stereo not drawn) | 110.2

Row | Structure (SMILES) | Percent Effect [%]
27 | CNc1cccc(C2CCCN(C(=O)c3coc(C)n3)C2)n1 (stereo not drawn) | 115.1
28 | COc1ccc2c(c1)C1(CCN(Cc3ccncc3)CC1)N(C)CC2 | -5.195
29 | O=C1C(N2CCOC3(CCCC3)C2)CCN1C1CC1 (stereo not drawn) | 15.83
30 | O=C(c1ccc(F)cc1)N1C[C@@H]2CN(c3ncccn3)C[C@@H]2C1 | 2.652
31 | CN(Cc1ccccc1)C1COC2(CCN(Cc3nccs3)CC2)C1.O=C(O)C(F)(F)F (stereo not drawn) | 20.92
32 | CCS(=O)(=O)c1ccccc1N1CCC(NC(=O)NC2CCCC2)CC1 | -4.776
33 | Cc1noc(C)c1-c1cccc(CC2CCN(C(=O)CCC(=O)O)C2)n1 (stereo not drawn) | 2.064
34 | Cn1cccc1C(=O)NCc1cn2c(n1)CN(C(=O)c1ccsc1)CC2 | 7.383
35 | NCc1cccc(-c2cccnc2C(=O)NCCN2CCCC2)c1 | 177.6
36 | COC(=O)N1CC(C)=C(C)CN1C(=O)Nc1ccc(Cl)c(Cl)c1 | 93.89
37 | CC(C)CN1C(=O)C2(CCN(Cc3ccsc3)C2)c2ccccc21.O=C(O)C(F)(F)F (stereo not drawn) | 118.8
38 | Cc1cc(C(=O)N2CCC(c3nnc(Cn4ccnc4)n3C)CC2)cs1 | 95.2
39 | Cn1c2ncccc2c(=O)n1CC(=O)NCCC1=CCCCC1 | 106.1
40 | CC(=O)N1CCN(C(=O)c2sccc2Br)CC1 | -5.711
41 | CSc1ccccc1C(=O)N(C)C1CCCN(CCc2ccccc2)C1 (stereo not drawn) | -4.554
42 | Cc1ccc(C(C)NCCc2nccn2Cc2ccccc2)o1 (stereo not drawn) | -3.119
43 | Cc1ccc(C(=O)N2CCN(CCCSCC#N)CC2)o1 | -4.6
44 | O=C(CSc1nnc[nH]1)NCc1sccc1Br | -6.223
45 | O=C(Nc1ccccc1)[C@H]1O[C@H](CCN2CCNCC2)CC[C@@H]1O | 1.571
46 | CCc1ccccc1CN1CC[C@@H](NC(=O)c2cccnc2)[C@H](O)C1 | -11.05
47 | CCc1ccc(CN(CC)Cc2ccc(S(=O)(=O)NC)cc2)cc1 | -10.93
48 | Cn1cc(C2CCCN2C(=O)c2cnc(-c3ccco3)s2)cn1 (stereo not drawn) | 97.73
49 | CCS(=O)(=O)N1CCC2(CC1)CN(Cc1ccccn1)C(=O)CO2.O=C(O)C(F)(F)F | -5.616
50 | Cn1c(=O)oc2cc(Nc3nccnc3C#N)ccc21 | -0.7115
51 | CC(=O)NCCc1ccc(S(=O)(=O)N(C)C(C)CC(C)C)s1 (stereo not drawn) | 2.114
52 | CNS(=O)(=O)CC1CCCN1C(=O)c1cccc(Cl)c1 (stereo not drawn) | -8.436

Row | Structure (SMILES) | Percent Effect [%]
53 | Cc1nnc2n1CCN(CC(=O)Nc1cc(C(C)C)no1)C2 | 1.962
54 | CN1CCC(NC(=O)c2cc(Br)cc(Cl)c2O)C1=O (stereo not drawn) | 91.47
55 | N#Cc1ncn(CCC(=O)Nc2c(Cl)cccc2Cl)n1 | -3.932
56 | Cc1cc(C(=O)N2CCCC(N3CCNC3=O)C2)nn1C(C)(C)C (stereo not drawn) | -5.29
57 | O=C(c1cc(Cl)c2c(c1)OCO2)N1CCN(c2nccs2)CC1 | -12.71
58 | COCCC(=O)N1CCC2(CCN(Cc3cccc(F)c3)CC2)C1.O=C(O)C(F)(F)F | -14.27
59 | COc1ccccc1S(=O)(=O)NCC(c1cccn1C)N(C)C (stereo not drawn) | 1.51
60 | CCC1=N[C@@]2(CC[C@@H]3CN(CC(=O)N(C)C)C[C@@H]32)C(=O)N1CC1CC1.O=C(O)C(F)(F)F | -4.089
61 | CCN(CC)C(=O)CCNC(=O)N1CCC(c2ccccc2)C1 (stereo not drawn) | 4.092
62 | Cc1nn(CC(=O)N2CCCC2Cn2cccn2)c(C)c1Cl (stereo not drawn) | -2.085
63 | CC(=O)Nc1nc(C(=O)N2CCCC2c2ccccc2C)cs1 (stereo not drawn) | -3.064
64 | CN(Cc1ccc([S+](C)[O-])cc1)c1cncc(Br)c1 (stereo not drawn) | 105.7
65 | CCN(CC)C1CCN(C(=O)c2cc(-n3cccn3)ccc2Cl)CC1 | 93.46
66 | CCSCCC(=O)NCc1cnn(-c2ccc(F)cc2F)c1 | 1.546
67 | O=C(CCOc1ccccc1)NS(=O)(=O)Cc1ccccc1 | -5.15
68 | Cc1nc(CC(=O)N2CCC(Nc3cccnn3)CC2)cs1 | 10.36
69 | O=C(c1ccn(-c2cccc(Cl)c2)n1)N1CCN(C2CC2)CC1 | 7.351
70 | CCn1nc(CC(C)C)cc1C(=O)N1CCN([C@H]2CCCC[C@@H]2O)CC1 | 0.6704
71 | CN(Cc1cccc(-n2cccn2)c1)c1cc(N2CCCC2)nc(N)n1 | 13.85
72 | CCn1nc(C)c2ccn(CC(=O)NC(C)C)c(=O)c21 | 83.24
73 | COc1ccc(-c2noc([C@@H](C)NS(=O)(=O)CC(C)C)c2C(=O)O)cc1 | -11.95
74 | CC(C)(C)n1cc(C(=O)N2CCCN(Cc3cccs3)CC2)cn1 | -3.981
75 | O=C1C(Nc2ncccn2)CCN1c1ccccc1OC(F)F (stereo not drawn) | -3.338
76 | CNC(=O)[C@H]1C[C@@H]2CN(S(=O)(=O)c3cccc(F)c3)C[C@@H]2N1C.O=C(O)C(F)(F)F | -6.312
77 | COCc1n[nH]c2c1CN(Cc1cccs1)C2.O=C(O)C(F)(F)F | 1.549
78 | CCOc1ccc(-c2ccc3c(c2)OCO3)cc1C(N)=O | -6.962

Row | Structure (SMILES) | Percent Effect [%]
79 | CN1CCN(Cc2noc(-c3cc(-c4ccc(F)cc4)n[nH]3)n2)CC1 | -13.75
80 | Cc1nn(C)c(N2CCOCC2)c1CNC1CCOc2ccccc21 (stereo not drawn) | -6.51
81 | Cc1cccc(C2(O)CCN(C(=O)c3ccc(N(C)C)cc3)CC2)c1C | -4.914
82 | Cc1nn(C)c2nc(NCCOCCO)sc12 | -15.08
83 | O=C(O)C(F)(F)F.O=C(O)C(F)(F)F.O=C(c1ccncc1)N1CCN2C[C@H](Oc3cccc(F)c3)C[C@H]2C1 | 3.231
84 | COCCNc1nnc(-c2cnc(C)cn2)s1 | 149.1
85 | CCC(CO)N(Cc1ccsc1)Cc1cccc(O)c1 (stereo not drawn) | 4.07
86 | c1ccc(N2CCC(NCc3cccc4cn[nH]c34)C2)cc1 (stereo not drawn) | 2.833
87 | c1ccc(C2=NOC3(CCN(Cc4c[nH]c5ccccc45)CC3)C2)cc1 | 122.3
88 | CNS(=O)(=O)c1cccc(C(=O)N(C)Cc2ccsc2)c1 | 124.1
89 | Cc1noc(C2CCC3(CCN(C(=O)C4CCOCC4)CC3)O2)n1 (stereo not drawn) | 108.6
90 | CC(C)=CCN1C[C@@H](C(=O)O)C[C@H](C(=O)Nc2ccc(C)nc2)C1 | 93.94
91 | COc1c(CNC2CCOc3c(Cl)cccc32)c(C)nn1C.Cl (stereo not drawn) | -20.37
92 | CCC(C)NC(=O)NCCC(=O)N1CCN(c2ccccn2)CC1 (stereo not drawn) | 129.1
93 | COc1ccccc1CN1C(=O)O[C@@H]2CN(C(C)C)C[C@@H]21 | 11.8
94 | CCc1nc2c(c(NCc3cc(-c4cccnc4)no3)n1)CCNCC2 | 11.03
95 | C=C(C)COCCNC(=O)N1CCc2c(cccc2OC)C1 | -14.6
96 | COCCN(CCOC)C(=O)c1ccn(-c2ccc3ccccn23)n1 | 3.271
97 | COCCN1C(=O)C2(CCC(C(=O)Nc3ccc(F)cc3)CC2)N=C1C (stereo not drawn) | 17.41
98 | Cc1ccc(Cn2cc(C)c(N)n2)cc1 | 101.5
99 | CC(C)CCN(C(=O)Nc1cccc(C(=O)N(C)C)c1)C1CC1 | -4.492
100 | Cc1cccc(NCC(=O)NC2(C#N)CCCC2)c1C(=O)N1CCCC1 | -22.31
101 | O=C(NCc1ccncc1)N1CCSCC1c1ccc(Cl)cc1 (stereo not drawn) | -11.62
102 | Cc1cccc(C(=O)NCC(O)c2ccc(F)cc2F)c1 (stereo not drawn) | 14.48
103 | CC(C)Oc1cccc(C(=O)C2CCCN(C(=O)c3ccoc3)C2)c1 (stereo not drawn) | 9.263
